1 sequence from PMC7862700, “An all-to-all approach to the identification of sequence-specific readers for epigenetic DNA modifications on cytosine” can be followed below.

Holding throughout (assay): DAPPL (digital affinity profiling via proximity ligation, sequencing); 10 mM Tris-HCl pH 7.5, 50 mM NaCl, 1 mM DTT, 4% glycerol, room temperature, 30 min; GST-TFs on glutathione beads, 16-mer random dsDNA library, 0.1% formaldehyde crosslink after washing; high values mean tight binding
For one test, the target named is T1, FEV (Homo sapiens, UniProt Q99581 1-238).
T1 sequence: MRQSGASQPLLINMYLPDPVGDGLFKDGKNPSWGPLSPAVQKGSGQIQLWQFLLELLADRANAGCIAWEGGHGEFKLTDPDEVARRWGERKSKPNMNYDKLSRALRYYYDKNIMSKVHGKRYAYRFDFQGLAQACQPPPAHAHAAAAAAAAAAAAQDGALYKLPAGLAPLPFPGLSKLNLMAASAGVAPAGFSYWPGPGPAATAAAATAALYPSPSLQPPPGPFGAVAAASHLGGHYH
Conditions: protein: recombinant; tags: N-terminal GST; dsDNA, one strand shown. The gist of the method: (§1)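 Each value of binding signal is a hexamer's read frequency for a factor divided by the same hexamer's frequency in the tag-only sample. Barcoded, bead-captured GST fusions of human transcription factors made in yeast were pooled with that sample and incubated with 200 nmole of a random double-stranded 16-mer DNA library in Tris/NaCl/DTT/glycerol buffer at room temperature for 30 min. Washing, 0.1% formaldehyde crosslinking, proximity ligation, PCR and Illumina NextSeq500 sequencing followed.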

In the next test the target is ETV5 (Homo sapiens, UniProt P41161 1-510). Conditions: protein: recombinant; tags: N-terminal GST; dsDNA, one strand shown. The gist of the method:
as §1

In a further test the target is HSF1 (Homo sapiens, UniProt Q00613 1-529). Conditions: protein: recombinant; tags: N-terminal GST; chain copies: 3; dsDNA, one strand shown. The gist of the method: as §1
The target in a further test is T2, SPIC (Homo sapiens, UniProt Q8N5J4 1-248).
T2 sequence: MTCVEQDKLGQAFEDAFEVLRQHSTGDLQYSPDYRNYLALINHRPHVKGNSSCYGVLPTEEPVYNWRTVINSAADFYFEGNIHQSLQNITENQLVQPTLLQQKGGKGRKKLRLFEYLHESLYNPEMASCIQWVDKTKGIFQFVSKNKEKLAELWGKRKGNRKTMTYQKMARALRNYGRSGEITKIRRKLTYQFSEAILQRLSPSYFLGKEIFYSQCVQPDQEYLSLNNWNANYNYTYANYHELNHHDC
As to conditions: protein: recombinant; tags: N-terminal GST; dsDNA, one strand shown. The essentials:
as §1

For a further test, the target named is ELF4 (Homo sapiens, UniProt Q99607 1-663). Conditions: protein: recombinant; tags: N-terminal GST; dsDNA, one strand shown. The gist of the method:
as §1

In a further test the target is T3, ELK4 (Homo sapiens, UniProt P28324-2 1-405).
T3 sequence: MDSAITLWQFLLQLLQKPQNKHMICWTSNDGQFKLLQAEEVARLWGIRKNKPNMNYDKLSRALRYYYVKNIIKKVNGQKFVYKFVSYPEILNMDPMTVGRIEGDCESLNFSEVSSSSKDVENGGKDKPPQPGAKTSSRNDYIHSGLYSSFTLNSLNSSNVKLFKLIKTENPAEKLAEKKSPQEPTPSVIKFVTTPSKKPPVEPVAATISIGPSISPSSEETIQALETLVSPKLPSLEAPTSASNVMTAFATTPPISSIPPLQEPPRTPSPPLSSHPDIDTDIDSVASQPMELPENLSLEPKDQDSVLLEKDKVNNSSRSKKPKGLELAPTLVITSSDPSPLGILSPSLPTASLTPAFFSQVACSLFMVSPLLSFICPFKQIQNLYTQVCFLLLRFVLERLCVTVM
As to conditions: protein: recombinant; tags: N-terminal GST; dsDNA, one strand shown. The essentials:
as §1

Another test has as its target T4, ETV2 (Homo sapiens, UniProt O00321 1-342).
T4 sequence: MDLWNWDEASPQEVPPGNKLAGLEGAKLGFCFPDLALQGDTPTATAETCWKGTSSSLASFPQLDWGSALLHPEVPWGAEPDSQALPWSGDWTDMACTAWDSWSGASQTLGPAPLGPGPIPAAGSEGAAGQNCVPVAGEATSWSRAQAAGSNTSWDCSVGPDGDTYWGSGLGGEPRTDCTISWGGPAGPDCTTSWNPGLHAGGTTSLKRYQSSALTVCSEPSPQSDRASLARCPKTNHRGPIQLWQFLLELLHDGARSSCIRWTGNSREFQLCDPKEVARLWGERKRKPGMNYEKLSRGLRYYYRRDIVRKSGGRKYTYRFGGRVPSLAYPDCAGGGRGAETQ
Conditions: protein: recombinant; tags: N-terminal GST; dsDNA, one strand shown. The gist of the method: as §1

The target in another test is T5, ELF3 (Homo sapiens, UniProt P78545 1-371).
T5 sequence: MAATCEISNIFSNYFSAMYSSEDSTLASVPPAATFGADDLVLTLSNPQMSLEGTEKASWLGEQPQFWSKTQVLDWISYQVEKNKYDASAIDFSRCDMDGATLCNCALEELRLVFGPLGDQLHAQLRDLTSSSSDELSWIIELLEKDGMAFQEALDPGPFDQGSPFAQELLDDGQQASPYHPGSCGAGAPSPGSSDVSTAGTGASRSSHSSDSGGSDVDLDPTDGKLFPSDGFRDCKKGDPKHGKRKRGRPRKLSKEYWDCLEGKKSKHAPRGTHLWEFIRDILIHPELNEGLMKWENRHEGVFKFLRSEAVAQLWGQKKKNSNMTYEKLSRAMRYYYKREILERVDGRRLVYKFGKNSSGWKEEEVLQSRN
As to conditions: protein: recombinant; tags: N-terminal GST; dsDNA, one strand shown. The essentials: as §1

The target of a further test is CRX (Homo sapiens, UniProt O43186 1-299). Conditions: protein: recombinant; tags: N-terminal GST; dsDNA, one strand shown. The gist of the method:
as §1

For the next test, the target named is ETV1 (Homo sapiens, UniProt P50549 1-477). As to conditions: protein: recombinant; tags: N-terminal GST; dsDNA, one strand shown. The gist of the method: as §1
The target of the next test is T6, ERF (Homo sapiens, UniProt P50548 1-548).
T6 sequence: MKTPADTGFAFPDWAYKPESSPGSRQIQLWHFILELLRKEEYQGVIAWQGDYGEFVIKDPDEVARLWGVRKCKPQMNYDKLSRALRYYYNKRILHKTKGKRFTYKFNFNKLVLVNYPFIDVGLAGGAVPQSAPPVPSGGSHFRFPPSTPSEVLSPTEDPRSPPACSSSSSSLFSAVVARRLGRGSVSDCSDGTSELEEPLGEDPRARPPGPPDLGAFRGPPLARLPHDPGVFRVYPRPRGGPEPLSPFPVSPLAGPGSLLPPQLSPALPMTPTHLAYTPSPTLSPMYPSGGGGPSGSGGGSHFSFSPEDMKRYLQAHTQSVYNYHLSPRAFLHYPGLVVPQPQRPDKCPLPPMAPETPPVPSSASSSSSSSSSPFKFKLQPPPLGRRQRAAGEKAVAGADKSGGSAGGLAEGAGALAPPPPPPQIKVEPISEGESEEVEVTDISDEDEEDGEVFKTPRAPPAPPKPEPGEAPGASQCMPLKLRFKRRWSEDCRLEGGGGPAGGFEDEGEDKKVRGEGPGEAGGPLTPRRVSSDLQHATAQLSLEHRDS
Conditions: protein: recombinant; tags: N-terminal GST; dsDNA, one strand shown. The essentials:
as §1

In another test the target is T7, ETV3L (Homo sapiens, UniProt Q6ZN32 1-361).
T7 sequence: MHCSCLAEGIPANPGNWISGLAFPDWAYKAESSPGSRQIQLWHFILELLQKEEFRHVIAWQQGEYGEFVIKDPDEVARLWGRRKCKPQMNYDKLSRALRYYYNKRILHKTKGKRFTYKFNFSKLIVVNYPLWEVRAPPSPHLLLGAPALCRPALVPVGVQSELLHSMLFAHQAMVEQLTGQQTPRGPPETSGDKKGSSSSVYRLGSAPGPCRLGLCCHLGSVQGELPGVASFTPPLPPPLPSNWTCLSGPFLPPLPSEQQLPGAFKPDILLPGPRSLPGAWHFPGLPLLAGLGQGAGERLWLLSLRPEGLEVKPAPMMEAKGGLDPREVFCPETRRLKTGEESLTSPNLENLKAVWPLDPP
Conditions: protein: recombinant; tags: N-terminal GST; dsDNA, one strand shown. The essentials: as §1

The target of the next test is T8, ETS2 (Homo sapiens, UniProt P15036 1-469).
T8 sequence: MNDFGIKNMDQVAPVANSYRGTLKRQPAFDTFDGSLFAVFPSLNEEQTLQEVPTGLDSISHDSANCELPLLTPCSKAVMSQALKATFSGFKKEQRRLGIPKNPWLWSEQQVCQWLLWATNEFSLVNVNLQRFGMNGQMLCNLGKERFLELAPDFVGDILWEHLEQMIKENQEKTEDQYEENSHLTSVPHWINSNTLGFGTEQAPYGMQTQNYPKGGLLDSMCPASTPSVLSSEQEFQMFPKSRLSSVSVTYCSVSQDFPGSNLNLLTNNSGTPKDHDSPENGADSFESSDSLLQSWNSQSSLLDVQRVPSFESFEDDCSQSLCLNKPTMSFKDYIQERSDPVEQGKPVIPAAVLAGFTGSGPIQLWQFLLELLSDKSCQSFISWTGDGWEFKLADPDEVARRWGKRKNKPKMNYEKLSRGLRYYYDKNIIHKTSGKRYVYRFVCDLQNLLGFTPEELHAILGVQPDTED
Conditions: protein: recombinant; tags: N-terminal GST; dsDNA, one strand shown. The essentials: as §1

The target in another test is T9, SPDEF (Homo sapiens, UniProt O95238 1-335).
T9 sequence: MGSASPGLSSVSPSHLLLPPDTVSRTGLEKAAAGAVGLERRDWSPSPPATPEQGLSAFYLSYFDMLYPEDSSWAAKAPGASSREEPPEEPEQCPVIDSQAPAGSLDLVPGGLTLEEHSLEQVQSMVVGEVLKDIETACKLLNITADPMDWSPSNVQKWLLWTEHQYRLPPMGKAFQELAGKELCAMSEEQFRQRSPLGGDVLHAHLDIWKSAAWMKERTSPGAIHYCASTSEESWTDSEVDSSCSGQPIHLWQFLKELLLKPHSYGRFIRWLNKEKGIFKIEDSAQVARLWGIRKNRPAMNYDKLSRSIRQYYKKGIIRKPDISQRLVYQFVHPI
As to conditions: protein: recombinant; tags: N-terminal GST; dsDNA, one strand shown. The gist of the method: as §1

For another test, the target named is T10, ETV7 (Homo sapiens, UniProt Q9Y603 1-341).
T10 sequence: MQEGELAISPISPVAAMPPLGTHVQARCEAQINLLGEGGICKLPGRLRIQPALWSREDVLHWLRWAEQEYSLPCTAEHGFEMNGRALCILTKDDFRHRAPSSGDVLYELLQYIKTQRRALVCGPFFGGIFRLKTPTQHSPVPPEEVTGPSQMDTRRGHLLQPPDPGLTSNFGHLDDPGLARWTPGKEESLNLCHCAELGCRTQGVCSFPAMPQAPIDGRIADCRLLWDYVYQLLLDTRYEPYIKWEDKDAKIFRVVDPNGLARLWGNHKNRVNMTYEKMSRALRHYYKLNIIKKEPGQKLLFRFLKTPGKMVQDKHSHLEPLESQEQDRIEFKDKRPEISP
As to conditions: protein: recombinant; tags: N-terminal GST; dsDNA, one strand shown. The gist of the method: as §1

For the next test, the target named is T11, ELF5 (Homo sapiens, UniProt Q9UKW6-2 1-255).
T11 sequence: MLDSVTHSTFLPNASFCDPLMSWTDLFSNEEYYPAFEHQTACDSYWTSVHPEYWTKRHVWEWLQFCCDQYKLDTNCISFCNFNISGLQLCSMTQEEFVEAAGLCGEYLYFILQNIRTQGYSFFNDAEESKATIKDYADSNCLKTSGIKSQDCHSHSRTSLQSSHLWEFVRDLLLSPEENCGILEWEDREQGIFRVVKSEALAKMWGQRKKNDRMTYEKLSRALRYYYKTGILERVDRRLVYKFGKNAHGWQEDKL
Conditions: protein: recombinant; tags: N-terminal GST; dsDNA, one strand shown. The gist of the method: as §1

The target of another test is T12, ETV3 (Homo sapiens, UniProt P41162-2 1-143).
T12 sequence: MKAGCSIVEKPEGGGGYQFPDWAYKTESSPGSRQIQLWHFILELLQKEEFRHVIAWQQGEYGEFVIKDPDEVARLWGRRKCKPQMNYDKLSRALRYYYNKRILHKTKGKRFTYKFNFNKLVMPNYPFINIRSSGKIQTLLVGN
Conditions: protein: recombinant; tags: N-terminal GST; dsDNA, one strand shown. The gist of the method:
as §1

Another test deals with ETV6 (Homo sapiens, UniProt P41212 1-452). As to conditions: protein: recombinant; tags: N-terminal GST; dsDNA, one strand shown. The essentials:
as §1

Chain of CRX (O43186 whole entry): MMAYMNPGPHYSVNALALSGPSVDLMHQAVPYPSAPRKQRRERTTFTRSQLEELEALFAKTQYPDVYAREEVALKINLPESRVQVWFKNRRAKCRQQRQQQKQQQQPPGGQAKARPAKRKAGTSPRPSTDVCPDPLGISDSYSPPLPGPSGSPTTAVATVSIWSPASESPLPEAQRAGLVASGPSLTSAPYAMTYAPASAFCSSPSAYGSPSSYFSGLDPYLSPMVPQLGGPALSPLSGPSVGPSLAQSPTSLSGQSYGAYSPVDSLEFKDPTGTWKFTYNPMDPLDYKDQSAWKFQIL
Chain of ELF4 (Q99607 whole entry): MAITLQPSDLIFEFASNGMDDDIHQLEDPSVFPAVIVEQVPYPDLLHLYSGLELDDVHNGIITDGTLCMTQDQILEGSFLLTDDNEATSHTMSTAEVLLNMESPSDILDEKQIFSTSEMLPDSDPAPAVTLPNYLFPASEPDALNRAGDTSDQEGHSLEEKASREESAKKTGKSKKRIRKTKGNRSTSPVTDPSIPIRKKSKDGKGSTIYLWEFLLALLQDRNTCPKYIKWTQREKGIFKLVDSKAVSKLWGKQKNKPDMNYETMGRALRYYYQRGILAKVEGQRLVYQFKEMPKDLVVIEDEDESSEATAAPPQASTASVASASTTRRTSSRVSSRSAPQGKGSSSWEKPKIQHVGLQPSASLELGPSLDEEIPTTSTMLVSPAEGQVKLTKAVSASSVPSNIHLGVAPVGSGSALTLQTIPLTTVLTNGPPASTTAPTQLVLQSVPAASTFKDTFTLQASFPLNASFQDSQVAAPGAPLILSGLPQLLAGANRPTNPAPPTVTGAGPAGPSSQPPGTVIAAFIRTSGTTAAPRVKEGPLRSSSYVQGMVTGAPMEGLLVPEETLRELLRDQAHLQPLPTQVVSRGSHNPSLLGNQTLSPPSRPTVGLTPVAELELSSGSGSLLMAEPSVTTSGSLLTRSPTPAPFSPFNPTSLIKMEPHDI
Chain of HSF1 (Q00613 whole entry): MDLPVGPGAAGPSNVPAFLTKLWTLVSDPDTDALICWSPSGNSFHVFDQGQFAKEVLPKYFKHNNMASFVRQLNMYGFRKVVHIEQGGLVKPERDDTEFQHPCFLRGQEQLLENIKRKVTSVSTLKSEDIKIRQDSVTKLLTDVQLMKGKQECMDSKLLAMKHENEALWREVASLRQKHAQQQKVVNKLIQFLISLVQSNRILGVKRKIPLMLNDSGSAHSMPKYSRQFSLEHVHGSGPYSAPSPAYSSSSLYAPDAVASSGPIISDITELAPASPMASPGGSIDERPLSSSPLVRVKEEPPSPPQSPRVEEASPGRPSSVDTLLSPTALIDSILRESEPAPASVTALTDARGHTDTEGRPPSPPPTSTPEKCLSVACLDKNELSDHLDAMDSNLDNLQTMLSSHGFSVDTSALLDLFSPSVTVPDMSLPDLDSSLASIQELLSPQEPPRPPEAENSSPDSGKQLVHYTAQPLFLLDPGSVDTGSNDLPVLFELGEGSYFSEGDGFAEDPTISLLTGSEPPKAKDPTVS
Chain of ETV6 (P41212 whole entry): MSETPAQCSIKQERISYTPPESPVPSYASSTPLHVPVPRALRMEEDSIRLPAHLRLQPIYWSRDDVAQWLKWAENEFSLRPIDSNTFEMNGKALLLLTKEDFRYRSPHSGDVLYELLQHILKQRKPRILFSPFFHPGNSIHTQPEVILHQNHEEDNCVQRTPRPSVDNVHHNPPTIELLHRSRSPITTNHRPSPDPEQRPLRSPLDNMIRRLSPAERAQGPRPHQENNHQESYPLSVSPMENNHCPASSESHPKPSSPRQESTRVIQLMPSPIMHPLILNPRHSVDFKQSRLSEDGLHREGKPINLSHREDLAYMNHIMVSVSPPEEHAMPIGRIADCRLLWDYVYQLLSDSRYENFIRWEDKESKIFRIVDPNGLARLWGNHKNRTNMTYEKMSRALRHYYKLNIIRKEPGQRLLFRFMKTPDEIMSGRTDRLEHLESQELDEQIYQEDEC
Chain of ETV1 (P50549 whole entry): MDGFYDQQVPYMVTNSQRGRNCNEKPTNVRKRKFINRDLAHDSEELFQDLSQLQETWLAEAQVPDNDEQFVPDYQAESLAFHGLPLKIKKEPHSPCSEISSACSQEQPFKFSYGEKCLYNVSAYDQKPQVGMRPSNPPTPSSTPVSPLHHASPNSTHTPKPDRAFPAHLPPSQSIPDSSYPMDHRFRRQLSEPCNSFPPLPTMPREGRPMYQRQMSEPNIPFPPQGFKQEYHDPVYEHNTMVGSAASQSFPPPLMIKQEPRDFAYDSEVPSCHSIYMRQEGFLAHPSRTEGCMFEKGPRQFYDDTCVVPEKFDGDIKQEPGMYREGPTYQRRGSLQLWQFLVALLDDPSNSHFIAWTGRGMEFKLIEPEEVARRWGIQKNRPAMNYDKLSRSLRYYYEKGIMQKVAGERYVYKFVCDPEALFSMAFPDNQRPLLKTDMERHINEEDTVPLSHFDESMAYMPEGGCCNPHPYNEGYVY
Chain of ETV5 (P41161 whole entry): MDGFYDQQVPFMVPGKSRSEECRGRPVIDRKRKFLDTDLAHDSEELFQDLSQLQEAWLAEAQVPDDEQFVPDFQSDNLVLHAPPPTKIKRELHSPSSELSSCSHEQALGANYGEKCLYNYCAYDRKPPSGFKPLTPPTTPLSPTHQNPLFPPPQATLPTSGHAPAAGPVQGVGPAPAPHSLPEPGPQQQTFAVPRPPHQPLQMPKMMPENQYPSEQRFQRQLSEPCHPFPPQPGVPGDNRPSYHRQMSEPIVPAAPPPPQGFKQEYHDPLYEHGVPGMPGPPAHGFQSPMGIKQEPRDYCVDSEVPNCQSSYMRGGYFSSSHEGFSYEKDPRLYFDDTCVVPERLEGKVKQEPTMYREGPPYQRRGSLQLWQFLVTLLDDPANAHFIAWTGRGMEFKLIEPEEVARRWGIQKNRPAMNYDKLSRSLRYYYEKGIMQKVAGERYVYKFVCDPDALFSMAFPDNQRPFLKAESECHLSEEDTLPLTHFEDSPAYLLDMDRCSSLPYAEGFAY

AATATC: the binding signal is 1.56 fold enrichment (6-mer frequency, TF over GST control) in the test with FEV; 1.53 fold enrichment (6-mer frequency, TF over GST control) in the test with ETV5; 1.49 fold enrichment (6-mer frequency, TF over GST control) with HSF1; 1.49 fold enrichment (6-mer frequency, TF over GST control) with SPIC; 1.44 fold enrichment (6-mer frequency, TF over GST control) with ELF4; 1.48 fold enrichment (6-mer frequency, TF over GST control) with ELK4. The binding signal in the test with ETV2 is 1.73 fold enrichment (6-mer frequency, TF over GST control); with ELF3 it was 1.55 fold enrichment (6-mer frequency, TF over GST control); in the test with CRX, 1.55 fold enrichment (6-mer frequency, TF over GST control); with ETV1 it was 1.56 fold enrichment (6-mer frequency, TF over GST control); with ERF it was 1.46 fold enrichment (6-mer frequency, TF over GST control); with ETV3L it was 1.48 fold enrichment (6-mer frequency, TF over GST control). In addition, the binding signal with ETS2 was 1.55 fold enrichment (6-mer frequency, TF over GST control); in the test with SPDEF it was 1.78 fold enrichment (6-mer frequency, TF over GST control); in the test with ETV7 it was 1.52 fold enrichment (6-mer frequency, TF over GST control); with ELF5, 1.82 fold enrichment (6-mer frequency, TF over GST control); in the test with ETV3 it was 1.6 fold enrichment (6-mer frequency, TF over GST control); with ETV6, 1.57 fold enrichment (6-mer frequency, TF over GST control).
